test: HSE-luciferase reporter activators – cell-based (AID 1611); conditions: human cells, HSE-luciferase heat shock reporter; stronger effect = higher value

| Structure (SMILES) | fold change |
| --- | --- |
| COc1ccc(CCN2CCC(Nc3nc4ccccc4n3Cc3ccc(F)cc3)CC2)cc1 | 1.64 |
| CO[C@@H]1[C@@H](OC(N)=O)[C@@H](O)[C@H](Oc2ccc3c(O)c(NC(=O)c4ccc(O)c(CC=C(C)C)c4)c(=O)oc3c2C)OC1(C)C | 1.06 |
| O=c1ccn([C@@H]2O[C@H](COP(=O)(O)OP(=O)(O)OP(=O)(O)O)[C@@H](O)[C@H]2O)c(=O)[nH]1 | 1.15 |
| C=CCc1ccccc1OCC(O)CNC(C)C (stereo not drawn) | 1.15 |
| C=C[C@H]1CN2CC[C@H]1C[C@@H]2[C@H](O)c1ccnc2ccc(OC)cc12 | 1.63 |
| CC1(C)S[C@@H]2[C@H](NC(=O)[C@@H](N)c3ccc(O)cc3)C(=O)N2[C@H]1C(=O)O | 1.21 |
| Oc1cccc(O)c1 | 1.06 |
| CO/N=C(/C(=O)NC1C(=O)N2C(C(=O)O)=C(COC(N)=O)CSC12)c1ccco1 (stereo not drawn) | 1 |
| NC(N)=NC(=O)c1nc(Cl)c(N)nc1N | 0.89 |
| O=c1c(O)cc2c(O)oc3c(=O)c(O)cc4c3c2c1CC=4O | 1.46 |
| O=C(O)c1cccnc1Nc1cccc(C(F)(F)F)c1 | 1.08 |
| CC1CCC(NC(=O)N(CCCl)N=O)CC1 (stereo not drawn) | 0.95 |
| NCC(O)CC(=O)O (stereo not drawn) | 0.94 |
| O=C1C(CCS(=O)c2ccccc2)C(=O)N(c2ccccc2)N1c1ccccc1 (stereo not drawn) | 0.91 |
| COc1ccc2cc([C@H](C)C(=O)O)ccc2c1 | 0.71 |
| O=C1c2c(O)cccc2Cc2cccc(O)c21 | 0.93 |
| c1ccc(CN(CC2=NCCN2)c2ccccc2)cc1 | 1.78 |
| CC[C@H](C)C(=O)O[C@H]1CCC=C2C=C[C@H](C)C(CCC3C[C@@H](O)CC(=O)O3)[C@H]21 (stereo partly drawn) | 1.15 |

From PubChem BioAssay AID1611 (NINDS Approved Drug Screening Program, 2009)
